Laboratory results reported in the supplement of paper PMC8728848.
The sample as a whole holds a higher share of the strongest signals than the screen did.

Tests used:
Assay in all cases: glycan array binding signal (z-score within array); higher = stronger binding
Settings in all cases: glycan notation: IUPAC condensed, linker removed
[1] = target: Glc(a1-4)Glc(a1-4)Glc(a1-4)Glc
Summary of the method: (§1)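 The Consortium for Functional Glycomics database supplied 3228 glycan arrays, of which those lacking an available protein sequence were dropped. The binding signal, a within-array Z-score, was averaged across arrays of the same protein sequence and across linkers. Negative scores can be read as non-binding.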

[2] = target: GlcNAc(a1-4)Gal(b1-3)GlcNAc
Summary of the method: as §1

[3] = target: GlcNAc(a1-4)Gal(b1-4)GlcNAc(b1-3)Gal(b1-4)Glc
Summary of the method: as §1

[4] = target: GlcNAc(b1-2)Man(a1-3)[GlcNAc(b1-2)Man(a1-6)]Man(b1-4)GlcNAc(b1-4)GlcNAc
Summary of the method: as §1

[5] = target: GlcNAc(b1-2)[GlcNAc(b1-6)]Man(a1-6)[GlcNAc(b1-2)Man(a1-3)]Man(b1-4)GlcNAc(b1-4)GlcNAc
Summary of the method: as §1

[6] = target: GlcNAc(b1-3)Gal(b1-4)GlcNAc(b1-2)[GlcNAc(b1-3)Gal(b1-4)GlcNAc(b1-6)]Man(a1-6)[GlcNAc(b1-3)Gal(b1-4)GlcNAc(b1-2)Man(a1-3)]Man(b1-4)GlcNAc(b1-4)GlcNAc
Summary of the method: as §1

[7] = target: GlcNAc(b1-3)Gal(b1-4)GlcNAc(b1-3)[GlcNAc(b1-3)Gal(b1-4)GlcNAc(b1-3)]GalNAc
Summary of the method: as §1

[8] = target: Man(a1-2)Man(a1-3)[Man(a1-2)Man(a1-6)]Man(a1-6)[Man(a1-2)Man(a1-2)Man(a1-3)]Man
Summary of the method: as §1

Man(b1-4)GlcNAc = target: Man(b1-4)GlcNAc
Summary of the method: as §1

[9] = target: Neu5Ac(a2-3)Gal(b1-3)GlcNAc(b1-2)Man(a1-3)[Neu5Ac(a2-3)Gal(b1-3)GlcNAc(b1-2)Man(a1-6)]Man(b1-4)GlcNAc(b1-4)GlcNAc
Summary of the method: as §1

[10] = target: Neu5Ac(a2-3)Gal(b1-3)GlcNAc(b1-4)Gal(b1-4)Glc
Summary of the method: as §1

[11] = target: Neu5Ac(a2-3)Gal(b1-4)GlcNAc(b1-3)Gal(b1-4)GlcNAc(b1-3)Gal(b1-4)GlcNAc
Summary of the method: as §1

[12] = target: Neu5Ac(a2-3)Gal(b1-4)GlcNAc(b1-6)[Gal(b1-3)]GalNAc
Summary of the method: as §1

[13] = target: Neu5Ac(a2-3)Gal(b1-4)[Fuc(a1-3)]GlcNAc(b1-3)Gal(b1-4)[Fuc(a1-3)]GlcNAc(b1-3)Gal(b1-4)[Fuc(a1-3)]GlcNAc
Summary of the method: as §1

[14] = target: Neu5Ac(a2-3)[Neu5Ac(a2-6)]GalNAc
Summary of the method: as §1

[15] = target: Neu5Ac(a2-6)Gal(b1-4)GlcNAc(b1-2)[Neu5Ac(a2-6)Gal(b1-4)GlcNAc(b1-6)]Man(a1-6)[Neu5Ac(a2-6)Gal(b1-4)GlcNAc(b1-2)Man(a1-3)][GlcNAc(b1-4)]Man(b1-4)GlcNAc(b1-4)GlcNAc
Summary of the method: as §1

[16] = target: Neu5Ac(a2-6)Gal(b1-4)GlcNAc(b1-3)Gal(b1-3)GlcNAc
Summary of the method: as §1

[17] = target: Neu5Ac(a2-6)Gal(b1-4)GlcNAc(b1-3)Gal(b1-4)GlcNAc(b1-6)[Gal(b1-3)]GalNAc
Summary of the method: as §1

[18] = target: Neu5Ac(a2-6)Gal(b1-4)GlcNAc(b1-3)Gal(b1-4)[Fuc(a1-3)]GlcNAc(b1-3)Gal(b1-4)[Fuc(a1-3)]GlcNAc
Summary of the method: as §1

[19] = target: Neu5Ac(a2-6)Gal(b1-4)GlcNAc(b1-3)[Neu5Ac(a2-6)Gal(b1-4)GlcNAc(b1-6)]GalNAc
Summary of the method: as §1

[20] = target: Neu5Ac(a2-6)Gal(b1-4)GlcNAc(b1-6)[Gal(b1-3)]GalNAc
Summary of the method: as §1

[21] = target: Neu5Ac(a2-6)GlcNAc(b1-4)GlcNAc
Summary of the method: as §1

[22] = target: Neu5Ac(a2-6)GlcNAc(b1-4)GlcNAc(b1-4)GlcNAc
Summary of the method: as §1

[23] = target: Neu5Ac(a2-8)Neu5Ac(a2-3)Gal(b1-4)Glc
Summary of the method: as §1

[24] = target: Neu5Ac(a2-8)Neu5Ac(a2-8)Neu5Ac(a2-3)Gal(b1-4)Glc
Summary of the method: as §1

[25] = target: Neu5Ac(a2-8)Neu5Gc(a2-3)Gal(b1-4)GlcNAc
Summary of the method: as §1

[26] = target: Neu5Gc(a2-3)Gal(b1-4)GlcNAc(b1-3)Gal(b1-4)GlcNAc(b1-2)Man(a1-3)[Neu5Gc(a2-3)Gal(b1-4)GlcNAc(b1-3)Gal(b1-4)GlcNAc(b1-2)Man(a1-6)]Man(b1-4)GlcNAc(b1-4)GlcNAc
Summary of the method: as §1

[27] = target: Neu5Gc(a2-8)Neu5Gc(a2-6)Gal(b1-4)GlcNAc
Summary of the method: as §1

B1: SfaEH (Escherichia coli), Q1RDG5 (protein)
chain: LLCRNNQTGQVFNSGDTSFRVNVSPVVQYDKSISVLDLSQLVSCQNEDSTGQNYDYLKILKGSGFSPALDTKTYGRLDFTSRPTGYARQLPLQFDLQVTEAFYQYGVWKPFPAKLYLYPAPGVFGKVINNGDLLATLYVNKFSTKGQEAGERNFTWRFYATNDVYIQTGTCRVSSNNVKVDLPSYPGGPVTVPLTVRCDQTQSVSYTLSGPVTGSGNTVFANTAASGSGGVGIQLSDNVGPVPAGQPRSLGQVGSSPVSLGLKASYALTGQASPTPGAVQSVINVTFSYN
In the case of B1, the “glycan array binding signal (z-score)” value [1] is reported as -0.651, the “glycan array binding signal (z-score)” value [2] is reported as -0.403 and the “glycan array binding signal (z-score)” value [3] is reported as -0.748. The “glycan array binding signal (z-score)” value [4] was 0.345, the “glycan array binding signal (z-score)” value [5] was -0.668 and the “glycan array binding signal (z-score)” value [6] was 2.3. The “glycan array binding signal (z-score)” value [7] was 0.026, the “glycan array binding signal (z-score)” value [8] was 0.008 and the “glycan array binding signal (z-score)” value (Man(b1-4)GlcNAc) was -0.49. The “glycan array binding signal (z-score)” value [9] was -0.547, the “glycan array binding signal (z-score)” value [10] was -0.421 and the “glycan array binding signal (z-score)” value [11] was 7.11. For the same binder, the “glycan array binding signal (z-score)” value [12] was 2.32, the “glycan array binding signal (z-score)” value [13] was 0.9 and the “glycan array binding signal (z-score)” value [14] was 3.69. The “glycan array binding signal (z-score)” value [15] was -0.534, the “glycan array binding signal (z-score)” value [16] was -0.233 and the “glycan array binding signal (z-score)” value [17] was 0.079. The “glycan array binding signal (z-score)” value [18] was -0.154, the “glycan array binding signal (z-score)” value [19] was 2.22 and the “glycan array binding signal (z-score)” value [20] was 0.841. For the same binder, the “glycan array binding signal (z-score)” value [21] was -0.508, the “glycan array binding signal (z-score)” value [22] was 1.19 and the “glycan array binding signal (z-score)” value [23] was 0.69. For the same binder, the “glycan array binding signal (z-score)” value [24] was 0.437, the “glycan array binding signal (z-score)” value [25] was -0.786 and the “glycan array binding signal (z-score)” value [26] was -0.442. For the same binder, the “glycan array binding signal (z-score)” value [27] was 2.33.
